Experiments:
Conditions in all cases: concentration: 1 μM,replicates: in singlicate; n = 1
[1] = test system: PIP5K1A
[2] = test system: PIP5K1C
[3] = test system: PIP5K2B
[4] = test system: T1, PIP5K2C
T1 construct: gene PIP4K2C

[5] = test system: T2, PKAC-alpha
T2 construct: gene PRKACA

[6] = test system: T3, PKAC-beta
T3 construct: gene PRKACB

[7] = test system: PKMYT1
[8] = test system: PKN1
[9] = test system: PKN2
[10] = test system: PLK1
[11] = test system: PLK2
[12] = test system: PLK3
[13] = test system: PLK4
[14] = test system: PRKCD
[15] = test system: PRKCE
[16] = test system: PRKCH
[17] = test system: PRKCI
[18] = test system: PRKCQ
[19] = test system: PRKD1
[20] = test system: PRKD2
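Note: KINOMEscan kinase panel screen.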

SMILES	%Inh [1] [%]	%Inh [2] [%]	%Inh [3] [%]	%Inh [4] [%]	%Inh [5] [%]	%Inh [6] [%]	%Inh [7] [%]	%Inh [8] [%]	%Inh [9] [%]	%Inh [10] [%]	%Inh [11] [%]	%Inh [12] [%]	%Inh [13] [%]	%Inh [14] [%]	%Inh [15] [%]	%Inh [16] [%]	%Inh [17] [%]	%Inh [18] [%]	%Inh [19] [%]	%Inh [20] [%]
O=C(Nc1ccccc1)c1cccc(Oc2ccc3nccn3n2)c1	0	23	15	14	5	0	0	26	29	36	5	0	0	0	13	0	5	24	33	0
C[C@@H]1CNc2c(sc3ccc4nc(-c5ccncc5)ccc4c23)C(=O)N1	30	11	0	0	0	27	7	7	15	0	1	8	92.7	22	65	0	0	8	49	12
Cl.Nc1n[nH]c2cc(-c3ccccn3)ccc12 [GSK2189892]	0	25	7	7	0	0	0	10	0	0	0	0	0	0	0	13	8	7	0	10
CCn1c(-c2nonc2N)nc2cncc(CNC3CCNCC3)c21.Cl [SB-747651]	0	25	0	22	85	83	3	39	0	0	0	0	0	77	66	89	10	43	0	0
CS(=O)(=O)c1cccc(CNc2nc(Nc3ccc4c(c3)[C@@H]3C[C@@H]4CNC3=O)ncc2C(F)(F)F)c1	52	48	93.3	52	0	0	0	56	22	0	0	0	98.7	0	5	0	8	14	22	28
COc1cc2c(Nc3ccc(NC(=O)c4ccccc4)cc3)ncnc2cc1OCCCN1CCOCC1 [GSK301329]	0	27	14	0	3	14	1	0	0	0	0	0	36	6	0	0	0	9	0	4
CC(C)S(=O)(=O)N1CCN(Cc2ccc3c(c2)nc(NC(=O)c2ccsc2)n3C[C@H](O)c2ccccc2)CC1 [GW635815]	0	15	35	24	0	27	8	6	25	0	0	0	5	11	15	13	18	12	0	0
Cl.Cl.NC[C@H](CC1CCCCC1)NC(=O)c1ccc(-c2ccnc3[nH]ccc23)s1 [GSK1581428]	47	41	75	25	99.7	99.9	0	52	99	2	0	0	41	100	98.5	100	22	95.3	91.8	96.7
N#Cc1cccc(C(=O)NC2CCN(c3ccnc(Nc4ccc(F)cc4)n3)C2)c1 (stereo not drawn) [GSK1379708]	0	37	0	21	9	0	0	14	0	0	0	0	0	0	0	0	23	0	0	0
Nc1nccc(-c2ccc3c(N)n[nH]c3c2)n1 [GSK1034945]	0	29	48	10	12	0	8	0	9	0	0	0	0	0	0	11	3	21	0	0
C[C@@H](Oc1cc(-n2cnc3cc(-c4ccncc4)ccc32)sc1C(N)=O)c1ccccc1Cl [GSK479719]	0	58	21	29	0	0	0	15	44	–	99.5	–	29	0	18	12	0	2	0	0
C[C@@H](Oc1cc(-n2cnc3cc(-c4cnn(C)c4)ccc32)sc1C(N)=O)c1ccccc1Cl [GSK580432]	0	38	37	3	2	0	15	0	72	–	99.5	–	64	23	1	0	46	35	0	0
COc1cccc(CNC(=O)NC2CCN(c3ccnc(Nc4cc(OC)c(OC)c(OC)c4)n3)C2)c1 (stereo not drawn) [GSK1379765]	52	68	14	90.3	0	0	8	36	0	0	0	0	43	0	17	12	31	37	0	3
COc1cccc(OC)c1C(=O)Nc1cccc(-c2nn3ccccc3c2-c2ccnc(Nc3cccc(F)c3)n2)c1 [GSK361065]	0	0	0	0	23	0	5	0	13	0	10	0	16	26	14	11	21	17	17	1
CCNCC(Cc1ccccc1)NC(=O)c1cc(Br)c(-c2ccnc3[nH]ccc23)s1.Cl.Cl (stereo not drawn) [GSK1383280]	55	38	16	36	99.4	99.3	0	39	58	0	30	47	92.3	91.7	94.5	93.1	26	74	77	73
CN1CCN(CCNc2nc3cc(Oc4ccc(NC(=O)Nc5cc(C(F)(F)F)ccc5F)cc4)ccc3[nH]2)CC1.Cl.Cl [GW768504]	20	0	0	0	0	2	0	0	8	0	0	0	8	9	0	0	0	0	0	14
O=C(NOCC1CC1)c1cc(Br)c(F)c(F)c1Nc1ccc(I)cc1Cl	4	43	4	36	9	0	0	9	0	0	0	4	0	0	6	0	0	13	0	11

SMILES	%Inh [1] [%]	%Inh [2] [%]	%Inh [3] [%]	%Inh [4] [%]	%Inh [5] [%]	%Inh [6] [%]	%Inh [7] [%]	%Inh [8] [%]	%Inh [9] [%]	%Inh [10] [%]	%Inh [11] [%]	%Inh [12] [%]	%Inh [13] [%]	%Inh [14] [%]	%Inh [15] [%]	%Inh [16] [%]	%Inh [17] [%]	%Inh [18] [%]	%Inh [19] [%]	%Inh [20] [%]
CC(C(=O)NC1CCN(c2ccnc(Nc3ccc(F)cc3)n2)C1)c1ccc(Cl)cc1 (stereo not drawn) [GSK1379713]	21	0	1	4	0	6	0	4	0	0	0	0	0	0	3	8	11	21	0	0
Cn1ccc2ncnc(Oc3ccc(NC(=O)Nc4cc(C(C)(C)C)on4)c(Cl)c3)c21	14	0	38	0	0	0	0	0	0	0	4	7	19	21	0	0	6	27	0	7
COC(=O)c1cccc(NC(=O)NC2CCN(c3ccnc(Nc4cc(OC)c(OC)c(OC)c4)n3)C2)c1 (stereo not drawn) [GSK1379767]	22	64	10	90.7	0	0	6	7	0	8	0	0	38	0	18	7	19	0	0	5
Cn1ccc2ncnc(Oc3ccc(NC(=O)Nc4ccnc(C(F)(F)F)c4)c(Cl)c3)c21	13	0	15	0	0	0	3	0	0	0	0	0	11	0	0	0	0	7	0	4
NC(=O)Nc1sc(-c2ccc(F)cc2)cc1C(N)=O [GW789449]	93.9	65	87	28	0	26	0	7	54	37	20	1	26	20	17	0	25	35	0	0
Cn1ccc2ncnc(Oc3ccc(NC(=O)Nc4cccc(C(F)(F)F)c4)c(Cl)c3)c21	0	48	2	0	0	0	0	0	0	0	2	22	9	0	0	0	8	7	0	15
COc1cc2ncn(-c3cc(OCC4CCCCC4)c(C(N)=O)s3)c2cc1OC [GSK204559]	0	61	12	11	9	0	2	24	0	–	99.3	99.3	4	24	0	30	0	32	0	0
Cc1n[nH]c2cc(Nc3ccnc(Nc4cccc(CN5CCOCC5)c4)n3)ccc12 [GW682569]	57	70	33	71	0	0	0	46	0	0	15	53	72	0	51	0	26	0	0	0
O=C1NCCc2[nH]c(-c3ccncc3)cc21	2	12	4	0	34	32	4	77	80	–	37	40	30	27	59	58	18	46	72	0
Cc1ccc(CC(=O)N2CCc3cc(-c4cn(C)c5ncnc(N)c45)ccc32)cc1 [GSK2634758]	33	57	32	17	0	0	4	0	16	7	2	0	0	15	15	35	27	33	0	14
Cc1nnc(-c2ccc3occ(-c4ccc(S(C)=O)cc4)c3n2)o1 (stereo not drawn)	9	10	0	43	0	0	64	0	0	0	0	0	0	0	0	4	0	0	22	0
COc1cccc(C2=C(Nc3cccc(Cl)c3)C(=O)NC2=O)c1 [SB-341556]	0	23	0	28	0	0	0	5	0	0	0	0	8	26	19	0	0	17	0	0
COC(=O)c1cccc(NC(=O)NC2CCN(c3ccnc(NCc4ccc(F)cc4)n3)CC2)c1 [GSK1379860]	0	20	19	2	0	0	0	32	0	0	0	0	0	0	0	32	28	26	12	2
C[C@@H]1CNc2c(sc3ccc4nc(-c5ccc(O)cc5)ccc4c23)C(=O)N1	3	18	78	13	4	5	2	0	16	0	6	15	90.1	43	46	35	5	59	70	34
Cn1cc(-c2cccc3c(N)c(C(N)=O)nnc23)cn1	0	5	0	7	0	16	9	0	23	14	13	17	26	24	10	36	24	53	0	15
Cc1ccc(C(=O)Nc2ccc(Oc3ccc4nc(NC(=O)C5CC5)cn4c3)c(F)c2)c(=O)n1-c1ccccc1	26	44	34	77	0	26	0	0	0	2	0	0	35	0	0	0	28	24	0	0
